From PubChem BioAssay
For part of these data: Results with a measured potency or affinity are listed apart. The source made the active and inactive calls.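 Rule for the calls, unless noted: active = fitted half-maximal concentration within 10 nM to 100 µM, steepness 0.5 to 2, significant signal drop, low assay interference; inactive = the rest.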

Experiments:
[1] = target: Cell division control protein 42 homolog (Homo sapiens) (UniProt P60953); assay: inhibition of fluorescent GTP binding to constitutively active Cdc42 – biochemical, multiplex bead flow cytometry, Bodipy-FL-GTP, dose response (AID 1333;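 active = fitted half-maximal concentration within the tested dose range, moderate curve steepness, a statistically real signal drop, and little compound fluorescence or tag-binding interference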)
[2] = target: Cell division control protein 42 homolog (Homo sapiens) (UniProt P60953); assay: inhibition of fluorescent GTP binding to wildtype Cdc42 – biochemical, multiplex bead flow cytometry, Bodipy-FL-GTP, dose response (AID 1334;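 active = fitted half-maximal concentration within the tested range, moderate curve steepness, significant signal drop, and little compound fluorescence or bead-linkage interference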); details: bead-based flow cytometry, Bodipy-FL-GTP binding to GST-Cdc42; at 100 µM (top of the series) unless noted
[3] = target: GTPase HRas (Homo sapiens) (UniProt P01112); assay: Ras wt fluorescent GTP loading blockade – biochemical, wildtype, multiplex bead flow cytometry, dose response (AID 1335); details: bead-based flow cytometry, Bodipy-GTP binding to GST-Ras; at 100 µM (top of the series) unless noted
[4] = system: Ras-related protein Rab-7a (dog), GTP binding; assay: blockers of fluorescent GTP binding to Rab7 – biochemical, wildtype, multiplex bead flow cytometry, dose response (AID 1336; call rule not given here)
[5] = target: Ras-related C3 botulinum toxin substrate 1 (Homo sapiens) (UniProt P63000); assay: inhibition of wildtype Rac1 nucleotide loading – biochemical, multiplex bead flow cytometry, dose response (AID 1340;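 active = dose curve with midpoint inside tested range, moderate steepness, plateau gap beyond fit error, low compound glow and bead-link interference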); details: GST-Rac1 beads, Bodipy-FL-GTP binding; at 100 µM (top of the series) unless noted
[6] = target: GTPase HRas (Homo sapiens) (UniProt P01112); assay: blockade of GTP loading onto mutant Ras – biochemical, activated mutant, multiplex bead flow cytometry, dose response (AID 1341;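 active = dose-response curve with midpoint inside the tested range, moderate steepness, significant amplitude and little compound fluorescence or bead-attachment interference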;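 note: GST-tagged constitutively activated Ras mutant immobilized on beads and multiplexed with other GTPases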)

Cell division control protein 42 homolog (Homo sapiens), sequence (P60953 whole entry, looked up): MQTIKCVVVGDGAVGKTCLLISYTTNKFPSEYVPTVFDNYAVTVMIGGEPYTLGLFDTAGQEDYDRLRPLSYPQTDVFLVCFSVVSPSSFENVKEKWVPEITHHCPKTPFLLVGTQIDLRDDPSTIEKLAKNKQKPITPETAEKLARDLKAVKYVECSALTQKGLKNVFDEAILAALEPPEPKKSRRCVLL
GTPase HRas (Homo sapiens), sequence (P01112 whole entry, looked up): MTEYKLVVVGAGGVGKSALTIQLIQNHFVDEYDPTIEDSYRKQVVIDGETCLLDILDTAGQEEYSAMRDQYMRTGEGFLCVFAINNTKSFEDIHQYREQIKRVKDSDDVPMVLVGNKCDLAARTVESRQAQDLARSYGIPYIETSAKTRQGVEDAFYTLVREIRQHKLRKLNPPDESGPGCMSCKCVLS

Row | SMILES | outcome [1] | fluorescence, percent of control (lower = inhibition) [2] [%] | GTP binding, percent of control [3] [%] | outcome [4] | GTP binding signal, raw median fluorescence (lower = inhibition) (MCF (arbitrary fluorescence units)) [5] | outcome [6]
1 | CC1=CC(=O)C=C(C)C1=NOS(=O)(=O)c1ccccc1 | inactive | 29.6 | 81.2 | inactive | 223 | inactive
2 | Cc1ccc(NS(=O)(=O)c2cc(NC(=O)c3ccc4c(c3)NC(=O)CS4)ccc2Cl)c(C)c1 | inactive | 36.1 | 86.2 | inactive | 282 | inactive
3 | O=C(C[n+]1cccc2ccccc21)c1ccc(NC(=O)c2ccccc2)cc1 | inactive | 75.8 | 123 | inactive | 332 | inactive
4 | COc1ccc(S(=O)(=O)Cc2ccc(C(=O)N3CCN(c4cccc(C)c4C)CC3)o2)cc1 | inactive | 41.5 | 62.1 | inactive | 171 | inactive
5 | COc1ccccc1OCCSc1nc2ccccc2n1CC(=O)O | inactive | 62.3 | 87.1 | inactive | 33.6 | inactive
6 | COc1ccc(-n2cc(-c3ccccc3)c3c(=O)[nH]cnc32)cc1 | inactive | 39.1 | 84.4 | inactive | 327 | inactive
7 | Cc1cccc(COc2nc3ccccc3cc2C(=O)O)c1 | inactive | 54.8 | 213 | inactive | 52.2 | inactive
8 | N#Cc1c(C(F)(F)F)cc(-c2ccc(Cl)cc2)[nH]c1=O | inactive | 27.5 | 66 | inactive | 178 | inactive
9 | O=C(NNc1nc(-c2ccccc2)c2cc(Br)ccc2n1)c1ccc(S(=O)(=O)N2CCOCC2)cc1 | inactive | 40.3 | 53.5 | inactive | 124 | inactive
10 | CC1(C)Cc2c(sc(NC(=O)c3ccc(Br)o3)c2C#N)CO1 | inactive | 49.4 | 62.3 | inactive | 212 | inactive
11 | CCOCCCNc1nc(=S)[nH]c2cc(OC)c(OC)cc12 | inactive | 60.4 | 99.7 | inactive | 111 | inactive
12 | Cc1ccc(Sc2nnc(-c3ccccc3)cc2C#N)cc1 | inactive | 104 | 178 | inactive | 185 | inactive
13 | Cc1cc(NCc2ccccn2)n2c(nc3ccccc32)c1C#N | inactive | 42.7 | 87.9 | inactive | 192 | inactive
14 | CCCCCCNc1cc2n(c(=O)n1)CCc1cc(OC)c(OC)cc1-2 | inactive | 44.7 | 104 | inactive | 128 | inactive
15 | COc1cccc(-n2nc3c(-n4ncc(C#N)c4N)nnc(C)c3c2C)c1 | inactive | 54.8 | 64.6 | inactive | 212 | inactive
16 | Cc1cc(NCc2sc(C(=O)O)cc2C)ccc1Br | inactive | 57.8 | 81.7 | inactive | 33.8 | inactive
17 | CS(=O)(=O)N1CCN(C(=O)C2c3ccccc3Oc3ccccc32)CC1 | inactive | 36.7 | 78.7 | inactive | 268 | inactive
18 | CSc1ccc(/C=N/NC(=O)c2cc(O)cc(O)c2)cc1 | inactive | 33.1 | 58.6 | inactive | 160 | inactive
19 | CC(C)(C)c1ccc(OCCn2cc(C(=O)O)c3ccccc32)cc1 | inactive | 57.9 | 82.9 | inactive | 30.4 | inactive
20 | CC(C)Sc1nc(-c2ccccc2)cc(=O)[nH]1 | inactive | 88.8 | 156 | inactive | 170 | inactive

Row | SMILES | outcome [1] | fluorescence, percent of control (lower = inhibition) [2] [%] | GTP binding, percent of control [3] [%] | outcome [4] | GTP binding signal, raw median fluorescence (lower = inhibition) (MCF (arbitrary fluorescence units)) [5] | outcome [6]
21 | COCCNc1nnnc2c1sc1nc(N3CCOCC3)c3c(c12)CCCC3 | inactive | 29.6 | 64.1 | inactive | 137 | inactive
22 | CCOc1ccc(-n2nc3c(SCCN4CCCC4)nnc(C)c3c2C)cc1 | inactive | 57.3 | 71.4 | inactive | 230 | inactive
23 | Cc1ccc(/C=C/C(=O)c2ccccc(=O)c2O)cc1C | inactive | 37.3 | 81.8 | inactive | 245 | inactive
24 | CCOc1ccc(CCNc2ccc3nnc(-c4ccccc4)n3n2)cc1OCC | inactive | 40.9 | 54.2 | inactive | 141 | inactive
25 | C=CCN1C(=O)/C(=C/C=C2/N(CC)c3ccc(S(=O)(=O)N(C)C)cc3N2CC)SC1=S | inactive | 56.2 | 88.4 | inactive | 215 | inactive
26 | Cc1ccc(N2C(=O)c3ccccc3C2Nc2cccnc2)nc1 (stereo not given) | inactive | 37 | 84.5 | inactive | 272 | inactive
27 | COc1ccc(C(=O)O)c(OCc2ccccc2Br)c1 | inactive | 59.6 | 171 | inactive | 56.1 | inactive
28 | Cc1nc(-c2ccccc2)sc1C(=O)NN | inactive | 39.4 | 82.3 | inactive | 248 | inactive
29 | Cc1cc(C)n2nc(SCCOc3ccccc3F)nc2n1 | inactive | 34.1 | 72.5 | inactive | 144 | inactive
30 | O=C(O)c1ccc2c3c(cccc13)C(=O)N(OS(=O)(=O)c1ccccc1)C2=O | inactive | 33.5 | 78.2 | inactive | 191 | inactive
31 | COc1ccccc1CNC(=O)c1c(N)n(CCCN2CCOCC2)c2nc3ccccc3nc12 | inactive | 44.4 | 89.9 | inactive | 214 | inactive
32 | COc1ccc(S(=O)(=O)N2CCN(CC(=O)Nc3cc(C(F)(F)F)ccc3Cl)CC2)cc1 | inactive | 84.2 | 153 | inactive | 182 | inactive
33 | O=C(Oc1c(Br)cc(C(=S)N2CCOCC2)cc1Br)c1ccc(Cl)cc1 | inactive | 29.7 | 85 | inactive | 217 | inactive
34 | O=C(O)/C=C/C(=O)Nc1cccnc1 | inactive | 50.8 | 64.4 | inactive | 200 | inactive
35 | O=C(Oc1cccc(O)c1)C1CCCCC1 | inactive | 36.8 | 81.6 | inactive | 296 | inactive
36 | Cc1cccc(Cc2c(C)nc3nc(SCC(=O)O)nn3c2C)c1 | inactive | 30.6 | 81.6 | inactive | 227 | inactive
37 | CCCCCCn1nc(C(=O)OCC(=O)c2c(N)n(C)c(=O)n(C)c2=O)c2ccccc2c1=O | inactive | 36 | 80.1 | inactive | 203 | inactive
38 | CCOC(=O)N1CCC(NC(=O)c2ccc3nc4ccccc4c(=O)n3c2)CC1 | inactive | 97.6 | 122 | inactive | 152 | inactive
39 | CC(C)(C)C(=O)C#Cc1ccccc1 | inactive | 53.5 | 203 | inactive | 55.8 | inactive
40 | Cc1ccc(NC(=O)Nc2ccnc(-c3cccnc3)n2)cc1 | inactive | 36.6 | 73.3 | inactive | 162 | inactive

Row | SMILES | outcome [1] | fluorescence, percent of control (lower = inhibition) [2] [%] | GTP binding, percent of control [3] [%] | outcome [4] | GTP binding signal, raw median fluorescence (lower = inhibition) (MCF (arbitrary fluorescence units)) [5] | outcome [6]
41 | Cn1nc([N+](=O)[O-])c(C(C#N)c2ccccn2)c(Cl)c1=O (stereo not given) | inactive | 24 | 74.7 | inactive | 201 | inactive
42 | N#C/C(=C\c1ccncc1)c1nc2ccccc2[nH]1 | inactive | 31 | 81.6 | inactive | 273 | inactive
43 | COC(=O)c1c(N2C(=O)[C@H]3[C@@H](C2=O)[C@]2(C(=O)Nc4c2ccc(C)c4C)N2CCC[C@@H]32)sc(C)c1C | inactive | 55.3 | 71.4 | inactive | 0 | inactive
44 | O=C(O)c1cccc(-n2cccc2/C=C2/NC(=O)N(c3ccc(Cl)cc3)C2=O)c1 | inactive | 22.7 | 64.3 | inactive | 213 | inactive
45 | COc1ccc(C(=O)C2CCCN(C(=O)c3cc4nc(C)cc(C)n4n3)C2)cc1F (stereo not given) | inactive | 41.4 | 95.1 | inactive | 274 | inactive
46 | COc1ccc2c(C(=O)O)cn(CCOc3ccccc3C)c2c1 | inactive | 64.6 | 214 | inactive | 59.2 | inactive
47 | O=S(=O)(Cc1ccccc1)c1ccccc1-c1nnc(-c2ccccc2)o1 | inactive | 89.9 | 166 | inactive | 188 | inactive
48 | COc1cc(/C=N/Nc2ncnc3sc4c(c23)CCC4)ccc1O | inactive | 33.9 | 48.1 | inactive | 126 | inactive
49 | COc1ccc(-c2cc(=O)c(C(=O)c3ccc(C)cc3)n[nH]2)cc1 | inactive | 35.8 | 80.8 | inactive | 317 | inactive
50 | CCCCCCCCCCCCCCCC(=O)Nc1cccc(C#CC(=O)c2ccc([N+](=O)[O-])cc2)c1 | inactive | 66 | 186 | inactive | 134 | inactive
51 | Cc1cc(C)n(Cc2n[nH]c(=S)n2Cc2ccccc2)n1 | inactive | 106 | 189 | inactive | 198 | inactive
52 | Cc1ccccc1CSCc1ccc(C(=O)O)o1 | inactive | 61.3 | 89.8 | inactive | 30.2 | inactive
53 | O=c1c2ccccc2nc2ccc(NCc3ccco3)nn12 | inactive | 31.4 | 71.8 | inactive | 196 | inactive
54 | O=C(N/N=C/c1ccc(-c2ccccc2[N+](=O)[O-])o1)c1cncc(Br)c1 | inactive | 44.2 | 55.2 | inactive | 150 | inactive
55 | CC(C)(C)c1ccc(OCCSc2nc3ccccc3n2CC(=O)O)cc1 | inactive | 52.3 | 87.1 | inactive | 35.4 | inactive
56 | COc1cccc(C(=O)O)c1OCc1ccccc1Br | inactive | 57 | 201 | inactive | 53.6 | inactive
57 | Cc1cc(-c2nnc3n2N=C(c2ccc(-c4ccccc4)cc2)CS3)n[nH]1 | inactive | 31.3 | 72.4 | inactive | 172 | inactive
58 | COc1cccc(C2CC(c3ccccc3)=NN2S(=O)(=O)c2ccc(C)cc2)c1OC (stereo not given) | inactive | 93.3 | 141 | inactive | 311 | inactive
59 | Cc1cccc(OCCSc2nc3ccccc3n2CC(=O)O)c1C | inactive | 58.6 | 87.7 | inactive | 30.5 | inactive
60 | Cc1ccc(NCc2sc(C(=O)O)cc2C)cc1 | inactive | 63 | 86.6 | inactive | 35.4 | inactive
